The supplement of paper PMC10981050
Where a name gives a salt, the structure may show the parent alone.

tested on: MOLM14; experiment: cell viability relative to vehicle control; higher = less cytotoxic; conditions: 10 µM; SRSF2 genotype: SRSF2 wt/wt
Summary of the method: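 Four leukaemia lines, as CRISPR-edited mutant clones and isogenic wild-type clones, were tested against Selleck bioactive, kinase and epigenetic probe libraries after removal of identity-inconsistent compounds. Cells were exposed to a single 10 µM dose for 48 h, and CellTiter-Glo luminescence was then read. Viability was calculated relative to the on-plate vehicle control.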

Row | Compound | cell viability [%]
1 | CCC[C@H](Nc1nc(-c2ccc(NC(=O)NCC)c(OC)c2)ncc1C)c1cccnc1 | 1.12
2 | O=C(O)CCc1ccc(NCc2cccc(Oc3ccccc3)c2)cc1 | 95.7
3 | NC(=O)N/N=C/c1ccc([N+](=O)[O-])o1 [Nitrofurazone (Nitrofural)] | 99.5
4 | Cc1cnc(C(=O)O)c[n+]1[O-] [Acipimox] | 101
5 | CS(=O)(=O)c1ccc(-c2cnc(N)c(C(=O)Nc3ccccc3)n2)cc1 | 110
6 | COCCOc1nc(-c2ccc(Cl)c(Cl)c2)n(-c2ccc(NC(=O)CCl)cc2)n1 [MI-2 (MALT1 inhibitor)] | 0.53
7 | O=C(O)C(S)=Cc1c[nH]c2ccc(F)cc12 | 98.3
8 | C[C@]1(O)C[C@@H](c2nc(-c3ccc4ccc(-c5ccccc5)nc4c3)c3c(N)nccn32)C1 [OSI-906 (Linsitinib)] | 82.2
9 | O=C(O)/C=C/c1ccc(O)cc1 [p-Coumaric Acid] | 107
10 | c1ccc(-c2ccc(C(c3ccccc3)n3ccnc3)cc2)cc1 (configuration not stated) [Bifonazole] | 94.2
11 | Cc1cc(C)c(/C=C2\C(=O)Nc3ccccc32)[nH]1 [Semaxanib (SU5416)] | 19.8
12 | NC[C@@](O)(c1ccc(Cl)cc1)c1ccc(-c2cn[nH]c2)cc1 | 25.6
13 | COc1cc(/C=C/C(=O)CC(=O)/C=C/c2ccc(O)c(OC)c2)ccc1O [Curcumin] | 59.1
14 | Oc1ccc(-c2nc(-c3ccc(F)cc3)c(-c3ccncc3)[nH]2)cc1 | 97.3
15 | CCN(CC)CCOC(=O)C(c1ccccc1)c1ccccc1 [Adiphenine HCl] | 94.3
16 | C=C1[C@H](O)C[C@H]2[C@@H](/C=C(\C)C(=O)[C@@]3(O)C[C@H](C)[C@H](O)[C@@H]3[C@H]1O)C2(C)C | 98.1

Row | Compound | cell viability [%]
17 | COc1cccc(C=NCCN=Cc2cccc(OC)c2[O-])c1[O-].[Cl-].[Mn+3] | 104
18 | c1ccc(CNc2nc(NCc3ccccc3)c3ccccc3n2)cc1 | 0.16
19 | CCCC1O[C@@H]2C[C@H]3[C@@H]4CCC5=CC(=O)C=C[C@]5(C)[C@H]4[C@@H](O)C[C@]3(C)[C@]2(C(=O)CO)O1 (some centres not stated) [Budesonide] | 84
20 | Cc1[nH]c(/C=C2\C(=O)Nc3ccccc32)c(C)c1CCC(=O)O [Orantinib (TSU-68, SU6668)] | 89.2
21 | CC(=O)Oc1cccc2ccccc12 [1-Naphthyl acetate] | 93.8
22 | CN1CCN(CCOc2cc(OC3CCOCC3)c3c(Nc4c(Cl)ccc5c4OCO5)ncnc3c2)CC1 [Saracatinib (AZD0530)] | 55.9
23 | CC[C@H]1OC(=O)[C@@](C)(F)C(=O)[C@H](C)[C@@H](O[C@@H]2O[C@H](C)C[C@H](N(C)C)[C@H]2O)[C@](C)(OC)C[C@@H](C)C(=O)[C@H](C)[C@H]2N(CCCCn3cc(-c4cccc(N)c4)nn3)C(=O)O[C@]12C [Solithromycin] | 94.9
24 | C[C@@H]1O[C@@H](O[C@H]2[C@H](Oc3cc(O)c(C(=O)CCc4ccc(O)cc4)c(O)c3)O[C@H](CO)[C@@H](O)[C@@H]2O)[C@H](O)[C@H](O)[C@H]1O [Naringin Dihydrochalcone (Naringin DC)] | 104
25 | O=C(Nc1c[nH]nc1-c1nc2ccc(CN3CCOCC3)cc2[nH]1)NC1CC1 | 0.83
26 | Nc1ccccc1NC(=O)c1ccc(CNc2nccc(-c3cccnc3)n2)cc1 [Mocetinostat (MGCD0103)] | 0.42
27 | COc1c2c(cc3oc(COC4OC(CO)C(O)C(O)C4O)cc(=O)c13)OC(C(C)(C)O)C2 (configuration not stated) [Prim-o-glucosylcimifugin] | 88.2
28 | CN(CCOc1ccc(CC2SC(=O)NC2=O)cc1)c1ccccn1 (configuration not stated) [Rosiglitazone (Avandia)] | 96.6
29 | CC(C)CC(=O)Nc1n[nH]c2c1CN(C(=O)C1CCN(C)CC1)C2(C)C | 1.14
30 | CC1(C)[C@@H](O[C@H]2O[C@H](C(=O)O)[C@@H](O)[C@H](O)[C@H]2O[C@@H]2O[C@H](C(=O)O)[C@@H](O)[C@H](O)[C@H]2O)CC[C@]2(C)[C@H]3C(=O)C=C4[C@@H]5C[C@@](C)(C(=O)O)CC[C@]5(C)CC[C@@]4(C)[C@]3(C)CC[C@@H]12 [Ammonium Glycyrrhizinate (AMGZ)] | 106
31 | CCC(=O)Nc1cccc(Oc2nc(Nc3ccc(N4CCN(C)CC4)cc3OC)ncc2Cl)c1 | 40.7
32 | C[C@]12CC[C@@H]3c4ccc(O)cc4CC[C@H]3[C@@H]1C[C@@H](O)[C@@H]2O [Estriol] | 99.9
